Shown are actives, neighbours in structure and some others; about 2.9% of the full set was active somewhere.
PAFAH2 inh: PAFAH2 enzyme inhibitors, primary screen, biochemical, fluorescence polarization, human; recombinant PAFAH2, FP-rhodamine activity probe; inhibition, % at 3.39 µM; AID 492956, 2010; Platelet-activating factor acetylhydrolase 2, cytoplasmic (Homo sapiens), Q99487; 0.99% of 340,000 active;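 active = inhibition above the mean over all tested compounds plus 3 SD, cut at about 30% in these data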;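 also: inhibitors block probe labeling of enzyme so polarization drops; 0% = enzyme with DMSO and 100% = wells lacking PAFAH2 protein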
PAFAH1B2 FP inh: PAFAH1B2 enzyme inhibitors, primary screen, biochemical, fluorescence polarization, human | recombinant PAFAH1B2, FP-rhodamine activity probe | inhibition, % at 3.39 µM | 1.2% of 340,000 active | AID 492953, 2010;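 active = inhibition above the mean of all tested compounds plus 3 SD, cut at about 24% in these data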;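 also: 0% = enzyme with DMSO and 100% = wells lacking PAFAH1B2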
Target sequence (P68402 whole entry, looked up): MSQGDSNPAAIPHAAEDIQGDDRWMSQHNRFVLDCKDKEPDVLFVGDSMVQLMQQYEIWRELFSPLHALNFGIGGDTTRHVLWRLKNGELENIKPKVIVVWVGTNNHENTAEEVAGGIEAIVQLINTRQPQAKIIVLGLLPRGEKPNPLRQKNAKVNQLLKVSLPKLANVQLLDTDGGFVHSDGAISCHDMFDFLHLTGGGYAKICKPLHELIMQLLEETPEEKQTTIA
Fam108B counter: mouse Fam108B serine hydrolase inhibitors, primary screen, counter-screen for RBBP9 inhibitor project, biochemical, fluorescence polarization; recombinant Fam108B, FP-Rh probe fluorescence polarization; 0.33% of 300,000 active; inhibition, % at 9.51 µM;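 active = inhibition above the screen mean inhibition plus 3 SD, computed separately per campaign, cut at about 18% in these data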;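 also: inhibitors lower polarization as less probe binds the enzyme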
PME-1 inh: PME-1 inhibitors via competitive probe labeling, primary screen, biochemical, fluorescence polarization, FP-Rh probe, HTS; Protein phosphatase methylesterase 1 (Homo sapiens), Q9Y570; recombinant PME-1; inhibition, % at 5.9 µM; 0.53% of 320,000 active; AID 2130, 2009;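 active = inhibition above the campaign mean of all compounds plus 3 SD, cut at about 26% in these data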;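 also: competitive labeling of PME-1 active site by serine hydrolase directed probe; 0% = PME-1 with DMSO and 100% = wells lacking PME-1 enzyme; inhibitors block probe labeling so polarization falls and inhibition rises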
PAFAH1B3 inh: PAFAH1B3 enzyme inhibitors, primary screen, biochemical, fluorescence polarization, human | 0.28% of 340,000 active | AID 492972, 2010 | recombinant PAFAH1B3, FP-rhodamine probe | inhibition, % at 3.39 µM;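 active = inhibition above the screen-wide average of all tested compounds plus 3 SD, cut at about 25% in these data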;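 also: 0% = enzyme with DMSO only and 100% = wells lacking PAFAH1B3 protein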
Target sequence (Q15102 whole entry, looked up): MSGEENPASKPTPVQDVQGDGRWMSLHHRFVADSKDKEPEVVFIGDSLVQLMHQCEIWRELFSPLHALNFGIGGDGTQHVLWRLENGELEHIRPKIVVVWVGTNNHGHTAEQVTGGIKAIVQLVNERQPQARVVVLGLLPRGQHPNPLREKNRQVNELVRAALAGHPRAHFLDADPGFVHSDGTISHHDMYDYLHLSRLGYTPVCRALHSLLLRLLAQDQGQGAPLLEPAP
pPAFAH FP inh: pPAFAH enzyme inhibitors, primary screen, biochemical, fluorescence polarization, human. Platelet-activating factor acetylhydrolase (Homo sapiens), Q13093. recombinant pPAFAH, FP-rhodamine probe fluorescence polarization. inhibition, % at 3.39 µM. 1.5% of 330,000 active;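 active = inhibition above the mean inhibition across the screen plus 3 SD, cut at about 25% in these data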;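 also: inhibitors block binding of the rhodamine activity-based probe so polarization drops; 0% = enzyme with DMSO and 100% = wells lacking pPAFAH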
Fam108b confirm: mouse Fam108b serine hydrolase inhibitors, confirmation, counter-screen for RBBP9 inhibitor project, biochemical, fluorescence polarization, triplicate | 44% of 930 active | shares compounds with Fam108B counter | recombinant Fam108b, FP-Rh probe fluorescence polarization | inhibition, % at 9.51 µM;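 active = inhibition above a limit from the primary screen, the mean over all compounds plus 3 SD, cut at about 19% in these data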;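 also: 0% = median of active Fam108b wells and 100% = catalytically dead S170A mutant; inhibitors free the probe so polarization falls as inhibition rises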
Fam108b ABPP HTS: inhibition of mouse Fam108b by HTS hits, late-stage follow-up, biochemical, gel-based ABPP, soluble recombinant form | inhibition, % at 20 µM | shares compounds with Fam108B counter | 44% of 260 active | fluorophosphonate probe; in the data active = inhibition above about 40%
Active calls of the source: *; nt = no result given; + = active, no number.

SMILES | PAFAH2 inh | PAFAH1B2 FP inh | Fam108B counter | PME-1 inh | PAFAH1B3 inh | pPAFAH FP inh | Fam108b confirm | others
COc1ccc(/C=C(\NC(=O)c2ccccc2)C(=O)OC[C@@H]2CCC[N+]3(C)CCCCC23)cc1OC (stereo not given in full) | -2 | 8 | -5 | -7 | 6 | -5 | nt
O=C(CNc1cccc2ccccc12)N/N=C/c1cccc(Oc2ccccc2)c1 | 15 | 1 | 33* | 36* | 6 | 19 | 13
COCCNC(=O)c1ccc(N2CC3CC(C2)c2cccc(=O)n2C3)c(NC(=O)c2c(F)cccc2F)c1 (stereo not given) | 0 | 1 | 4 | -7 | 7 | 4 | nt
Cc1ccc(C(=O)CCC(=O)OCC(=O)Nc2nnc(-c3ccccc3)o2)cc1 | -1 | 1 | nt | nt | -5 | nt | nt
O=C(COC(=O)c1ccc(Cl)nc1)Nc1cccc(S(=O)(=O)N2CCCCC2)c1 | 16 | 2 | nt | 0 | -3 | 3 | nt
O=C(CSc1nc2ccccc2c(=O)n1CC1CCCO1)NCC1CCCO1 (stereo not given) | 8 | 8 | -4 | -3 | 9 | -4 | nt
Cc1cccc(NC(=O)/C(C#N)=C/c2ccc(F)cc2)n1 | 2 | 8 | 38* | 16 | 3 | 14 | 3
CCOC(=O)c1[nH]c(CSc2nnnn2-c2ccccc2C)c(C(=O)OCC)c1C | -5 | -11 | -4 | 2 | 4 | 3 | nt
Cc1cc(/C=C(\C#N)c2nc3ccccc3[nH]2)c(C)n1C | -4 | -1 | 3 | 4 | 5 | 21 | nt
COc1ccc(NS(=O)(=O)c2ccc3oc(Nc4ccc5c(c4)OCCO5)nc3c2)cc1 | 3 | 12 | 30* | 32* | 12 | 26* | -1
CCN(CC)c1ccc(/C=N/NC(=O)c2cccc(S(=O)(=O)N3CCOCC3)c2)cc1 | 11 | 4 | 2 | 5 | 1 | 12 | nt
Cc1cc(N/N=C/c2ccc(O)cc2O)nc(-c2ccccc2O)n1 | 6 | 4 | 34* | 65* | 13 | 16 | 14
CCN(CC)c1ccc(/C=N/NC(=O)c2c[nH]c3ccccc23)cc1 | -3 | 12 | 23* | 20 | 24 | 7 | -3
O=C1C=C(N2CCCCC2)c2ccccc2C1=O | nt | nt | 69* | 40* | nt | 11 | 82* | Fam108b ABPP HTS=0
Cc1ccc(NS(=O)(=O)c2ccc(N3C(=O)CCC3=O)cc2)cc1 | 0 | 2 | 0 | 1 | 2 | 23 | nt
CCn1c2ccccc2c2cc(NC(=O)c3ccc([N+](=O)[O-])cc3)ccc21 | 4 | 3 | 25* | 5 | 5 | 10 | -1
CCCOc1ccc(C(=O)O)cc1 | 6 | 10 | 3 | -1 | 5 | 1 | nt
O=C(OCc1ccccc1)C1=NNC2C(=O)N(c3ccccc3)C(=O)C12 (stereo not given) | 1 | 8 | 3 | -9 | -1 | -1 | nt
O=C1CC(c2ccc(O)c(O)c2)Oc2cc(O)cc(O)c21 (stereo not given) | 14 | 1 | -7 | -6 | 10 | 7 | nt
CCn1c(CSc2nnc(-c3ccncc3)n2CCOC)nc2cc(C(=O)O)ccc21 | 47* | 36* | 25* | 32* | 27* | 30* | 35* | Fam108b ABPP HTS=25
COc1ccc(Cn2c(O)c(C=Nc3ccc(O)cc3)c3ccccc3c2=O)cc1 | -7 | -1 | 31* | 21 | -2 | 18 | 18
Cc1ccccc1NC(=O)Cc1nc(COC(=O)C(NC(=O)c2ccccc2C)C(C)C)cs1 (stereo not given) | 5 | 3 | nt | 7 | 3 | 10 | nt
COCC(=O)N(Cc1cc2cc(OC)ccc2[nH]c1=O)c1ccc(C)cc1 | -4 | 6 | 23* | -1 | 0 | 2 | 6
Oc1cccc2cc3cccc(O)c3c(O)c12 | 0 | 1 | 25* | 20 | 16 | 13 | 4 | Fam108b ABPP HTS=55*
c1coc(-c2nnc(-c3ccco3)nn2)c1 | 32* | 18 | 22* | -2 | 19 | 32* | 16
SMILES | PAFAH2 inh | PAFAH1B2 FP inh | Fam108B counter | PME-1 inh | PAFAH1B3 inh | pPAFAH FP inh | Fam108b confirm | others
COc1ccc(-c2cc(=O)oc3c(C)c(OCC(=O)NCC4CCC(C(=O)O)CC4)ccc23)cc1 (stereo not given) | -4 | 0 | 1 | 3 | 9 | 4 | nt
c1ccc(-n2cc(CNCCc3cscn3)c(-c3ccc4c(c3)OCO4)n2)cc1 | 2 | 2 | -1 | -1 | -3 | 4 | nt
Cc1ccc(-c2cc3c(nn2)-c2ccccc2C3=O)cc1 | 6 | 2 | 6 | 10 | 4 | 7 | nt
CCN(CC)c1ccc2c(-c3ccc(S(=O)(=O)O)cc3S(=O)(=O)[O-])c3ccc(=[N+](CC)CC)cc-3oc2c1 | + | 174* | 90* | + | + | 173* | 166*
COC(=O)c1c(C)oc2c1cc(NS(=O)(=O)c1ccc(C(=O)O)cc1)c1ccccc12 | 7 | -2 | -1 | -10 | 1 | 24 | nt
O=C(Nc1ccc(F)cc1F)Nc1csc2ccccc12 | nt | nt | 0 | 2 | nt | 8 | nt
COc1ccc(OC)c(Nc2nc(-c3sc(NC(=O)c4ccccc4)nc3C)cs2)c1 | nt | nt | 19* | 21 | nt | 6 | 16
Cc1ccccc1CSc1nnc(NC(=O)C2COc3ccccc3O2)s1 (stereo not given) | 6 | 5 | 0 | -2 | 1 | 2 | nt
Cc1ccc(CNS(=O)(=O)c2cc3c(cc2C)NC(=O)CO3)cc1 | -1 | 6 | 3 | -1 | -1 | -2 | nt
CCCCc1cc(=O)oc2cc(OCC(=O)NCc3ccccn3)c(Cl)cc12 | -4 | 1 | -2 | -3 | -10 | 2 | nt
CCn1c(SCC(=O)c2ccc(O)c(O)c2)nnc1-c1ccccc1 | 21 | 2 | 1 | -3 | 18 | 11 | nt
COc1ccc(-c2nc(-c3cccs3)c(-c3cccs3)[nH]2)cc1O | 12 | 5 | 30* | 47* | 9 | 22 | 18
COc1ccc(NC(=O)Nc2ccc(F)cc2)cn1 | 7 | 7 | 3 | -4 | -4 | -3 | nt
COc1cccc(Nc2nc(-c3cccc(N4C(=O)c5ccccc5C4=O)c3)cs2)c1 | 0 | 8 | 31* | 12 | 10 | 10 | 16
Cc1cc2nc3ccc(N(C)C)cc3nc2cc1N | 46* | 31* | 32* | 40* | 32* | 32* | 19*
O=C(NCc1ccccc1)c1sc(=S)n2c1[nH]c(=O)c1ccccc12 | 42* | 54* | 40* | 11 | 31* | 34* | 55* | Fam108b ABPP HTS=0
